Measurements as given in PubChem BioAssay AID1159580 (chemical genetic matrix, 2015).
Several values for one entry are separate records, joined by “and”; a condition that tells them apart may be missing. Equal values may be shown once. The whole screen tested about 5,500 compounds, of which about 2,000 (36%) were called active. Roughly 18% stayed inconclusive and do not appear here. Cut-off read from the data, not from the text of the source: active = normalized growth mostly below about 0.91 (no sharp cut-off); inconclusive = no clear call, values can overlap the other calls; inactive = mostly above about 0.92. The list shows a part of the results.

Experiment: chemical genetic growth profiling, strain panel (AID 1159580);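 note: tested at 20 µM; growth read once vehicle control cultures reached saturation at 30 °C; 1 = growth at the plate median or of vehicle wells; lower values mean less growth of the strain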
Settings: S. cerevisiae deletion strains, growth OD

Measured: normalized growth

COc1c2occc2c(OC)c2c(=O)cc(C)oc12
inactive: locus YAL021C, strain ccr4, hits give low values 0.992 | locus YAL026C, strain drs2, hits give low values 0.985 | locus YAL030W, strain snc1, hits give low values 0.992 | locus YBL061C, strain skt5, hits give low values 0.992 | locus YBR009C, strain hhf1, hits give low values 0.963 | locus YBR021W, strain FUR4, hits give low values 0.958 | locus YBR023C, strain chs3, hits give low values 0.97 | locus YBR171W, strain sec66, hits give low values 0.987 | locus YBR229C, strain ROT2, hits give low values 1.01 | locus YBR231C, strain swc5, hits give low values 0.944 | locus YBR279W, strain paf1, hits give low values 0.978 | locus YCL011C, strain gbp2, hits give low values 0.967 | locus YCL016C, strain dcc1, hits give low values 0.986 | locus YCL029C, strain bik1, hits give low values 0.998 | locus YCL061C, strain MRC1, hits give low values 0.995 | locus YCL069W, strain vba3, hits give low values 0.977 | locus YCR088W, strain abp1, hits give low values 0.991 | locus YDL005C, strain med2, hits give low values 0.989 | locus YDL035C, strain GPR1, hits give low values 1.05 | locus YDL040C, strain nat1, hits give low values 0.992 | locus YDL074C, strain BRE1, hits give low values 1.06 | locus YDL101C, strain DUN1, hits give low values 1.02 | locus YDL134C, strain PPH21, hits give low values 1.05 | locus YDL185W, strain tfp1, hits give low values 1.01 | locus YDL192W, strain arf1, hits give low values 1.01 | locus YDR001C, strain nth1, hits give low values 0.991 | locus YDR069C, strain doa4, hits give low values 0.985 | locus YDR101C, strain arx1, hits give low values 0.988 | locus YDR137W, strain rgp1, hits give low values 1.01 | locus YDR159W, strain sac3, hits give low values 0.97 | locus YDR162C, strain NBP2, hits give low values 1.02 | locus YDR195W, strain ref2 1.14 | locus YDR297W, strain sur2, hits give low values 0.979 | locus YDR318W, strain mcm21, hits give low values 1.01 | locus YDR334W, strain swr1, hits give low values 0.994 | locus YDR335W, strain msn5, hits give low values 0.987 | locus YDR388W, hits give low values 1 | locus YDR502C, strain sam2, hits give low values 1.01 | locus YEL003W, strain gim4, hits give low values 0.938 | locus YEL037C, strain rad23, hits give low values 0.99 | locus YEL061C, strain CIN8 (second series), hits give low values 0.981 | locus YER015W, strain faa2, hits give low values 0.977 | locus YER016W, strain bim1, hits give low values 0.994 | locus YER110C, hits give low values 1 | locus YER111C, strain swi4, hits give low values 1 | locus YER155C, strain BEM2 (second series), hits give low values 0.881 | locus YER155C, strain BEM2, hits give low values 1 | locus YER167W, strain BCK2, hits give low values 1.01 | locus YFR010W, strain ubp6, hits give low values 0.986 | locus YGL078C, strain dbp3, hits give low values 1.01 | locus YGL086W, strain mad1, hits give low values 1 | locus YGL167C, strain pmr1, hits give low values 0.997 | locus YGL173C, strain kem1, hits give low values 0.977 | locus YGL227W, strain vid30, hits give low values 0.99 | locus YGL240W, strain doc1, hits give low values 0.955 | locus YGL248W, strain PDE1, hits give low values 1.04 | locus YGL253W, strain hxk2, hits give low values 0.958 | locus YGR135W, strain pre9, hits give low values 1 | locus YGR252W, strain gcn5, hits give low values 0.965 | locus YHR013C, strain ard1, hits give low values 0.975 | locus YHR027C, strain rpn1, hits give low values 0.987 | locus YHR030C, strain SLT2, hits give low values 1.02 and 0.987 | locus YHR079C, strain IRE1 (second series), hits give low values 1 | locus YHR079C, strain IRE1, hits give low values 0.996 | locus YHR094C, strain hxt1, hits give low values 1.01 | locus YHR129C, strain ARP1, hits give low values 1.01 | locus YHR142W, strain chs7, hits give low values 0.949 | locus YHR200W, strain rpn10, hits give low values 1.04 | locus YIL066C, strain RNR3, hits give low values 1.02 | locus YIL073C, strain SPO22, hits give low values 1.13 | locus YIL125W, strain kgd1, hits give low values 1.02 | locus YIR030C, strain dcg1, hits give low values 1.01 | locus YJL092W, strain hpr5, hits give low values 0.996 | locus YJL095W, strain BCK1 (second series), hits give low values 0.993 | locus YJL095W, strain BCK1, hits give low values 1.03 and 1 | locus YJL115W, strain asf1, hits give low values 0.996 | locus YJL129C, strain trk1, hits give low values 1.01 | locus YJL134W, strain LCB3, hits give low values 1.01 | locus YJL154C, strain vps35, hits give low values 0.995 | locus YJL164C, strain tpk1, hits give low values 0.965 | locus YJL166W, strain qcr8, hits give low values 0.945 | locus YJL168C, strain set2, hits give low values 1.01 | locus YJL187C, strain SWE1 (second series), hits give low values 1.02 | locus YJL187C, strain SWE1, hits give low values 0.99 | locus YJR043C, strain POL32, hits give low values 1.03 | locus YJR066W, strain TOR1, hits give low values 0.931 | locus YJR075W, strain HOC1, hits give low values 1.03 | locus YKL009W, strain mrt4, hits give low values 0.991 | locus YKL068W, hits give low values 1.01 | locus YKL085W, strain MDH1 (second series), hits give low values 1.01 | locus YKL085W, strain MDH1, hits give low values 1.01 | locus YKL160W, strain elf1, hits give low values 0.963 | locus YKR001C, strain vps1, hits give low values 1.02 | locus YKR026C, strain gcn3, hits give low values 0.995 | locus YKR091W, strain srl3, hits give low values 0.998 | locus YLL001W, strain dnm1, hits give low values 0.949 | locus YLL026W, hits give low values 0.999 | locus YLL041C, strain sdh2, hits give low values 0.998 | locus YLR027C, strain aat2, hits give low values 0.99 | locus YLR039C, strain RIC1, hits give low values 1.18 | locus YLR058C, strain SHM2, hits give low values 1.01 | locus YLR102C, strain apc9, hits give low values 1.01 | locus YLR113W, strain HOG1, hits give low values 1.07 | locus YLR221C, strain rsa3, hits give low values 0.963 | locus YLR258W, strain gsy2, hits give low values 0.943 | locus YLR262C, strain YPT6 (second series), hits give low values 0.985 | locus YLR268W, strain sec22, hits give low values 0.999 | locus YLR320W, strain mms22, hits give low values 0.941 | locus YLR342W, strain FKS1, hits give low values 0.994 | locus YLR357W, strain rsc2, hits give low values 1.01 | locus YLR370C, strain arc18, hits give low values 0.996 | locus YLR371W, strain rom2, hits give low values 1.02 | locus YLR384C, strain iki3, hits give low values 0.986 | locus YLR418C, strain cdc73, hits give low values 1.04 | locus YML016C, strain PPZ1, hits give low values 1.01 | locus YML032C, strain rad52, hits give low values 1 | locus YML120C, strain ndi1, hits give low values 0.972 | locus YML124C, strain tub3, hits give low values 0.999 | locus YMR058W, strain fet3, hits give low values 0.975 | locus YMR078C, strain ctf18, hits give low values 1.02 | locus YMR125W, strain sto1, hits give low values 1.04 | locus YMR129W, hits give low values 1 | locus YMR205C, strain PFK2, hits give low values 0.985 | locus YMR223W, strain ubp8, hits give low values 0.992 | locus YMR231W, strain pep5, hits give low values 0.999 | locus YMR307W, strain GAS1, hits give low values 1.17 | locus YNL067W, strain RPL9B, hits give low values 0.986 | locus YNL128W, strain TEP1, hits give low values 1.02 | locus YNL153C, strain GIM3, hits give low values 1 | locus YNL183C, strain NPR1, hits give low values 0.949 | locus YNL209W, strain ssb2, hits give low values 0.977 | locus YNL233W, strain BNI4, hits give low values 1.03 | locus YNL248C, strain rpa49, hits give low values 0.989 | locus YNL250W, strain rad50, hits give low values 1.05 | locus YNL271C, strain bni1, hits give low values 1.01 | locus YNL298W, strain CLA4, hits give low values 1.02 | locus YNL307C, strain MCK1, hits give low values 1 | locus YNL322C, strain KRE1 (second series), hits give low values 0.998 | locus YNR049C, strain mso1, hits give low values 1 | locus YNR052C, strain pop2, hits give low values 1.01 | locus YOL012C, strain htz1 1.05 | locus YOL147C, strain pex11, hits give low values 1.01 | locus YOR001W, strain rrp6, hits give low values 0.946 | locus YOR061W, strain CKA2, hits give low values 1.02 | locus YOR069W, strain VPS5, hits give low values 1 | locus YOR070C, strain gyp1, hits give low values 0.988 | locus YOR080W, strain dia2, hits give low values 0.987 | locus YOR083W, strain WHI5, hits give low values 0.942 | locus YOR106W, strain vam3, hits give low values 0.966 | locus YOR136W, strain idh2, hits give low values 1.02 | locus YOR144C, strain elg1, hits give low values 1.01 | locus YOR184W, strain ser1, hits give low values 1.02 | locus YOR231W, strain MKK1, hits give low values 0.997 | locus YOR265W, strain rbl2, hits give low values 0.989 | locus YOR270C, strain vph1, hits give low values 0.839 | locus YOR290C, strain snf2, hits give low values 0.958 | locus YOR316C, strain cot1, hits give low values 1.03 | locus YPL051W, strain arl3, hits give low values 0.972 | locus YPL078C, strain atp4, hits give low values 0.951 | locus YPL106C, strain sse1, hits give low values 0.961 | locus YPL240C, strain hsp82, hits give low values 0.989 | locus YPL241C, strain CIN2, hits give low values 1.01 | locus YPL256C, strain CLN2, hits give low values 1.03 | locus YPR119W, strain clb2, hits give low values 1.01 | locus YPR141C, strain kar3, hits give low values 1.01 | locus YPR163C, strain tif3, hits give low values 0.992 | locus YPR167C, strain met16, hits give low values 1.02 | strain wtn01, hits give low values 0.999
active: locus YDR392W, strain spt3, hits give low values 0.734 | locus YNL071W, strain lat1, hits give low values 0.912
